Screening results (PubChem BioAssay)
Only a selection was taken, and hits are over-represented in it overall.
Pf apPOL block: Pf-apPOL inhibitors, biochemical, fluorescence | Plasmodium falciparum apicoplast DNA polymerase (apPOL) | Recombinant Pf-apPOL, molecular beacon fluorescence, 1.5 h | inhibition, % at 10 µM | 210,000 compounds, 0.25% hits | AID 1794808, 2022
mHTT-CaM PPI inh: mutant huntingtin-calmodulin interaction inhibitors – biochemical, AlphaScreen, primary screen; AID 1671202, 2021; P42858; inhibition, % at 15 µM; AlphaScreen His-mHTT/GST-CaM binding, luminescence; 190,000 compounds, 3.6% hits;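 note: 0% = both proteins with DMSO and 100% = one protein alone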
Starred values were filed as active, the others as inactive. Cut-off read from the data, not from the text of the source: active = inhibition above about 50%; inactive = the rest.

How did COc1ccc(C(=O)N2CCCC(c3ccnc(Nc4cccc(F)c4)n3)C2)cc1 (configuration not stated) do in these assays?
Pf apPOL block: -1; mHTT-CaM PPI inh: 64*

How did O=c1oc2cc3occ(-c4ccc(F)cc4)c3cc2c2c1CCCC2 do in these assays?
Pf apPOL block: 3; mHTT-CaM PPI inh: -3

How did O=C(NC(Nc1cccc(Cl)c1)C(Cl)(Cl)Cl)c1cccc([N+](=O)[O-])c1 (configuration not stated) do in these assays?
Pf apPOL block: 3; mHTT-CaM PPI inh: 95*

How did Cc1cccc(C)c1NC(=O)CN1CCC2(CC1)N=C(c1ccc(F)cc1)C(=O)N2 do in these assays?
Pf apPOL block: -2; mHTT-CaM PPI inh: 8

What do the screens show for `Cc1c(C#N)sc2nc(-c3ccccc3)nc(N=CN(C)C)c12`?
Pf apPOL block: -4; mHTT-CaM PPI inh: -4

What do the screens show for `Cc1nc(C(=O)NCc2ccc(N3CCCCC3)cc2)c(C)n1C1CCN(C)CC1`?
Pf apPOL block: -7; mHTT-CaM PPI inh: 44

Results for COc1ccc(C2=N/C(=C\c3cccc([N+](=O)[O-])c3)C(=O)O2)cc1 ?
Pf apPOL block: -6; mHTT-CaM PPI inh: -4

Results for O=C(NCc1ccccc1)N1CCC2(CC1)Nc1cc(F)ccc1-n1cccc12 ?
Pf apPOL block: -2; mHTT-CaM PPI inh: 51*

What do the screens show for `Cc1ccc(NC(=O)c2cc3cc(Br)ccc3oc2=O)c(Br)c1`?
Pf apPOL block: 85*; mHTT-CaM PPI inh: -2

Results for Cc1ccc2n1CCN(C(=O)NCCc1ccccc1)C2C(C)C (configuration not stated) ?
Pf apPOL block: -3; mHTT-CaM PPI inh: 54*

How did CCOc1ccc(-c2[nH]nc3c2C(c2ccccc2F)C(C#N)=C(N)O3)c(OCC)c1 (configuration not stated) do in these assays?
Pf apPOL block: 1; mHTT-CaM PPI inh: 51*

How did CC1CCCCN1c1nc(-c2ccccc2O)nc2ccccc12 (configuration not stated) do in these assays?
Pf apPOL block: 3; mHTT-CaM PPI inh: -8

What do the screens show for `CC(=O)N(C)c1ccc(NC(=O)c2ccc(Cn3cc(Br)cn3)cc2)cc1`?
Pf apPOL block: -1; mHTT-CaM PPI inh: 8

What do the screens show for `Cc1c([N+](=O)[O-])c(=O)n(C)c(=O)n1C`?
mHTT-CaM PPI inh: -5

What do the screens show for `O=C(c1ccsc1)N1CCN(c2[nH]ncc2-c2ccccc2)CC1`?
Pf apPOL block: -2; mHTT-CaM PPI inh: 63*

How did Cc1nnc(-c2nnc(N3CCC(C)CC3)c3ccccc23)o1 do in these assays?
Pf apPOL block: -7; mHTT-CaM PPI inh: 7

Results for O=C(CCc1c[nH]c2ccccc12)N1CCc2c(nc3cc(-c4ccccc4)[nH]n3c2=O)C1 ?
Pf apPOL block: 10; mHTT-CaM PPI inh: 8

Results for CCc1nc2c(NC(=O)c3cc(F)cc(F)c3)cccn2n1 ?
Pf apPOL block: -3; mHTT-CaM PPI inh: -6

How did CCOc1ccc(NC(=O)C(C)Oc2ccccc2)cc1 (configuration not stated) do in these assays?
Pf apPOL block: 1; mHTT-CaM PPI inh: -8

How did CC1C=C[C@@H]2[C@H](C1)C(=O)N(Cc1ccccc1)[C@H]2c1ccccc1Br (some centres not stated) do in these assays?
Pf apPOL block: -4; mHTT-CaM PPI inh: 39

What do the screens show for `Cc1ccc(S(=O)(=O)N(C)c2cc(S(=O)(=O)N3CCOCC3)c(C)cc2C)cc1`?
Pf apPOL block: -9; mHTT-CaM PPI inh: 2

What do the screens show for `Cc1ccc(C(=O)O)cc1N=Cc1cc([N+](=O)[O-])cc([N+](=O)[O-])c1O`?
Pf apPOL block: -4; mHTT-CaM PPI inh: -3

What do the screens show for `CCc1ccccc1N(CC(=O)Nc1ccccc1C(=O)NC(C)C)S(C)(=O)=O`?
Pf apPOL block: -3; mHTT-CaM PPI inh: -1

Results for Nc1nnc(-c2ccc(Cl)cc2Cl)s1 ?
Pf apPOL block: -1; mHTT-CaM PPI inh: 0

Results for CCOC(=O)CCSCC(=O)N1N=C(c2cccs2)CC1c1ccc(C)cc1 (configuration not stated) ?
Pf apPOL block: 1; mHTT-CaM PPI inh: 52*

Results for O=C(c1ccc2nc(-c3ccco3)c(-c3ccco3)nc2c1)N(CCO)c1ccccc1 ?
Pf apPOL block: 2; mHTT-CaM PPI inh: 67*

How did O=C(c1cc(F)ccc1F)N1CCC(CCOCc2ccc(F)cc2)CC1 do in these assays?
Pf apPOL block: -8; mHTT-CaM PPI inh: -21

Results for O=C(C1CCCN(c2nnc3c(Cl)cccn23)C1)N1CCCCC1 (configuration not stated) ?
Pf apPOL block: -5; mHTT-CaM PPI inh: -3

Results for O=C(CC(NCc1ccco1)C(=O)O)Nc1cc(Cl)ccc1O (configuration not stated) ?
Pf apPOL block: 1; mHTT-CaM PPI inh: 5

How did Cc1[nH]nc(-c2ccc(O)c(C)c2O)c1Oc1ccc(F)cc1 do in these assays?
Pf apPOL block: 8; mHTT-CaM PPI inh: 55*
